Experiment [1] is described as follows: qHTS assay for small molecule antagonists of peroxisome proliferator-activated receptor delta signaling (AID 588535; active = well fitted inhibition curve with a large enough effect in the signal ratio, with a control signal flat, not every such curve was filed as active; the % refers to the signal ratio;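 as to max response: cells co-treated with a PPAR-delta agonist as stimulator during compound exposure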). To be noted: HEK293T PPARd-UAS-bla, beta-lactamase FRET ratio, 18 h; 460 nm channel. In a few lines: (§1)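 Inhibition of PPAR-delta response element-driven beta-lactamase expression is measured in HEK293T cells exposed to a compound titration series for 18 hrs at 37 C. Half-maximal inhibition comes from Hill equation fitting.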

Experiment [2] has as its target Peroxisome proliferator-activated receptor delta (Homo sapiens) (UniProt Q03181). The experiment is described as above. To be noted: HEK293T PPARd-UAS-bla, beta-lactamase FRET ratio, 18 h; series mostly up to 76.7 µM. Summed up:
as §1

Experiment [3] addresses Peroxisome proliferator-activated receptor gamma (Homo sapiens) (UniProt P37231). Description: qHTS assay for small molecule agonists of peroxisome proliferator-activated receptor gamma signaling (AID 588536; active = well fitted curve in the direction sought with a large enough effect in the signal ratio, with a control signal flat, not every such curve was filed as active; the % refers to the signal ratio;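 also: 0% = DMSO basal wells and 100% = rosiglitazone at 2 µM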). To be noted: HEK293 PPARg-UAS-bla, beta-lactamase ratio, 16 h, percent of rosiglitazone response, DMSO as zero; series mostly up to 76.7 µM. Summed up:
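This is an agonist-mode beta-lactamase reporter assay in HEK293 PPAR-gamma-UAS-bla cells with 1% charcoal/dextran FBS. Compound titrations ran 16 h at 37 C before CCF4 detection. EC50 and efficacy are Hill fits scaled to 2 uM rosiglitazone (100%) and DMSO basal.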

For experiment [4], the target named is Vitamin D3 receptor (Homo sapiens) (UniProt P11473). Description: qHTS assay for small molecule antagonists of vitamin D receptor signaling (AID 588541; calls by dose curve;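 also: receptor activated by calcitriol during compound treatment; % is scaled to controls: 0 for no effect and ±100 for the full control effect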). To be noted: HEK293T VDR-UAS-bla, beta-lactamase ratio, antagonist mode; series mostly up to 76.7 µM. Summed up: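 VDR-UAS-bla HEK293T cells (2000/well, 2% charcoal-stripped FBS) were treated with titrated compounds plus 1-alpha,25-dihydroxyvitamin D3 (50 nM or 3 nM final) for 16 h at 37 C. CCF4 beta-lactamase fluorescence was read; Hill fits gave IC50.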

For experiment [5] the target is unchanged. Description: qHTS assay for small molecule agonists of vitamin D receptor signaling (AID 588543; calls by dose curve;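 also: 0% = DMSO basal and 100% = reference agonist control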). To be noted: HEK293T VDR-UAS-bla, beta-lactamase ratio, 16 h; series mostly up to 76.8 µM. Summed up:
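β-lactamase reporter, VDR-UAS-bla HEK293T, agonist mode. Cells plated 5 h at 37 °C, compound titration 16 h at 37 °C, CCF4 dye 2 h RT, ratio 460/530 nm. Hill fit → EC50, efficacy vs 50 nM 1α,25-(OH)2D3.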

The nature of experiment [6]: qHTS assay for small molecule agonists of retinoid X receptor alpha signaling (AID 588544). To be noted: HEK293T RXRa-UAS-bla, beta-lactamase reporter, 18 h; 530 nm emission.
Experiment [7] has as its target Thyroid hormone receptor beta (Homo sapiens) (UniProt P10828). Description: qHTS assay for small molecule agonists of thyroid hormone receptor beta signaling (AID 588545; calls by dose curve;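 also: 0% = DMSO only and 100% = 10 nM T3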). To be noted: TR-UAS-bla GripTite HEK 293, beta-lactamase ratio, agonist mode, 18 h; series mostly up to 76.7 µM. Summed up: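 TR-UAS-bla GripTite HEK 293 cells (2500/well, medium with 2% charcoal/dextran FBS) were treated in agonist mode for 18 h at 37 C, titrated. Beta-lactamase was read by CCF4 ratio after 2 h; normalized to 10 nM T3 (100%) and DMSO, Hill-fitted for EC50 and efficacy.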

Experiment [8] is described as follows: qHTS assay for small molecule antagonists of retinoid X receptor alpha signaling (AID 588546; active = well fitted inhibition curve with a large enough effect in the signal ratio, with a control signal flat, not every such curve was filed as active; the % refers to the signal ratio;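 also: cells stimulated with 9-cis-retinoic acid as agonist; % is scaled to controls: 0 for no effect and ±100 for the full control effect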). To be noted: HEK293T RXRa-UAS-bla, beta-lactamase ratio, antagonist mode; measured here: W530 green channel, cytotoxicity proxy. Summed up:
(§2)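 Beta-lactamase reporter inhibition, read as CCF4 fluorescence ratio (ex 405, em 460/530 nm) after 2 h at RT. HEK293T UAS-bla cells, 2500/well, were stimulated with 9-cis-RA at 500 or 100 nM final alongside test compound for 18 h at 37 C.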

In experiment [9] the target is Thyroid hormone receptor beta (Homo sapiens) (UniProt P10828). Description: qHTS assay for small molecule antagonists of thyroid hormone receptor beta signaling (AID 588547; active = well fitted inhibition curve with a large enough effect in the signal ratio, with a control signal flat, not every such curve was filed as active; the % refers to the signal ratio;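 also: cells stimulated with 0.4 nM T3 agonist during compound exposure; % is scaled to controls: 0 for no effect and ±100 for the full control effect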). To be noted: TR-UAS-bla HEK293, beta-lactamase ratio, antagonist mode, 18 h. Summed up: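 TR-UAS-bla GripTite HEK293 cells in 2% charcoal/dextran FBS medium were preincubated 4 h at 37 C, given compound (0.59 nM to 92 uM) plus 0.4 nM T3 (final) for 18 h, then CCF4 for 2 h at RT; Hill fit gave IC50.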

A short description of experiment [10]: qHTS assay for small molecule activators of the p53 signaling pathway (AID 651743; active = well fitted activation curve with a large enough effect in the signal ratio, not every such curve was filed as active; the % refers to the signal ratio; also: % of control where 0% means no effect). To be noted: HCT-116 p53RE-bla, beta-lactamase FRET ratio, 16 h; activation: stronger effect = higher value. Summed up: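 Agonist-mode quantitative HTS in HCT-116 cells carrying a p53-response-element beta-lactamase reporter; 16 h compound treatment at 37 C, then FRET substrate loading for 2 h at room temperature and fluorescence read.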

The target of experiment [11] is Peroxisome proliferator-activated receptor alpha (Homo sapiens) (UniProt Q07869). Description: qHTS assay for small molecule agonists of the peroxisome proliferator-activated receptor alpha (PPARalpha) signaling pathway (AID 651778). Also: % of control where 0% means no effect. To be noted: PathHunter PPARalpha complementation, chemiluminescence, 6 h; max response: stronger effect = higher value. In a few lines:
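Cells plated at 2,000/well and held overnight at 37 C, 5% CO2, then compound added by pin tool for 6 hr; after PathHunter detection reagent and 60 min at room temperature, chemiluminescence from enzyme complementation was read.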

Experiment [12] can be described thus: qHTS assay for small molecule agonists of the antioxidant response element (ARE) signaling pathway measured by Nrf2-dependant transcriptional activity (AID 720636; active = well fitted curve in the direction sought with a large enough effect in the repeat runs; an effect the other way counts as inactive or inconclusive; also: % of control where 0% means no effect). To be noted: ARE-luc HepG2, Nrf2 luciferase reporter, 16 h; series mostly up to 92.4 µM. Summed up: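 ONE-Glo luminescence, read 30 min after reagent addition at room temperature, reflected ARE reporter activity in HepG2 cells that had been incubated with compound for 16 hr at 37 C in 1% dialyzed FBS.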

The nature of experiment [13]: qHTS assay for small molecule agonists of the antioxidant response element (ARE) signaling pathway measured by Nrf2-dependant transcriptional activity - cell viability counter screen (AID 720653; active = well fitted curve in the direction sought with a large enough effect in the repeat runs; an effect the other way counts as inactive or inconclusive; also: % is scaled to controls: 0 for no effect and ±100 for the full control effect). To be noted: ARE-bla HepG2 viability, CellTiter-Glo ATP luminescence, 16 h; max response: stronger effect = lower value. Summed up: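 ARE-bla HepG2 cells (2,000/well) rested 5 hrs at 37C/5% CO2, then exposed to compounds in DMSO for 16 hrs. Viability was read in the same wells as intracellular ATP by luminescence, 30 min at room temperature after reagent addition.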

A short description of experiment [14]: qHTS assay for cell viability of HEK293 cells (AID 743288). Also: % is scaled to controls: 0 for no effect and ±100 for the full control effect; nearly all actives have a fitted effect of over 50% in size. To be noted: ATP luminescence (CellTiter-Glo), 18 h; max response: stronger effect = lower value. In a few lines: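 ATP luminescence (CellTiter-Glo) reports metabolically competent cell number after parental HEK293 cells, 2,000/well, were treated with DMSO-dissolved compounds for 18 h at 37 C; reagent incubation 30 min, room temperature.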

A short description of experiment [15]: qHTS assay for cell viability of the p53RE-bla HCT-116 cell line (AID 743292). Also: % is scaled to controls: 0 for no effect and ±100 for the full control effect; nearly all actives have a fitted effect of over 55% in size. To be noted: p53RE-bla HCT-116 viability, ATP luminescence, 16 h; series mostly up to 95 µM. Summed up:
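After plating at 4,000 cells per well and a 5 h rest at 37 C, HCT-116 cells carrying p53RE-bla received test chemicals in DMSO. Sixteen hours later at 37 C, CellTiter-Glo was added and luminescence recorded following 30 min at room temperature.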

Experiment [16] can be described thus: qHTS assay for environmental chemicals that activate the Aryl hydrocarbon Receptor (AhR) signaling pathway (AID 651777). Also: % of control where 0% means no effect; nearly all actives have a fitted effect of over 15% in size. To be noted: 1A2-DRE human hepatoma cells, luciferase, 24 h; activation: stronger effect = higher value. Summed up:
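Following a 24 hr incubation with test chemicals at 37 C and 5% CO2, 1A2-DRE human hepatoma cells received One-Glo reagent; after 30 min at room temperature, luciferase output reflected CYP1A2 induction via AhR.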

In experiment [17] the target is Nuclear receptor subfamily 1 group I member 2 (Rattus norvegicus) (UniProt Q9R1A7). Description: qHTS assay for small molecule activators of the rat pregnane X receptor (rPXR) signaling pathway (AID 651751; call rule not given here; also: 0% is about no effect). To be noted: rPXR reporter cells, luciferase (One-Glo), 24 h.
Experiment [18] addresses Retinoic acid receptor RXR-alpha (Homo sapiens) (UniProt P19793). Description: qHTS assay for small molecule antagonists of retinoid X receptor alpha signaling (AID 588546).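 Also: cells stimulated with 9-cis-retinoic acid as agonist; % is scaled to controls: 0 for no effect and ±100 for the full control effect.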 To be noted: HEK293T RXRa-UAS-bla, beta-lactamase ratio, antagonist mode. In a few lines: as §2
Experiment [19] in a line: qHTS assay for small molecule activators of the human pregnane X receptor (PXR) signaling pathway (AID 720659; call rule not given here; also: 0% is about no effect). To be noted: DPX-2 HepG2 CYP3A4-luciferase, 24 h; series mostly up to 92.3 µM.

Several values for one entry are separate records, joined by “and”; a condition that tells them apart may be missing. Equal values may be shown once. Results filed as inconclusive are left out. Activity calls are given as the source filed them. Unless noted, calls follow the shape of the dose curve; as a rule, active = well fitted curve in the direction sought with a large enough effect; inconclusive = small, poorly fitted or top-dose-only effect, or another doubt; inactive = no such curve, though single readings can be large; an effect the other way counts as inactive or inconclusive.

Sequence of Peroxisome proliferator-activated receptor alpha (Homo sapiens) (Q07869 whole entry, looked up): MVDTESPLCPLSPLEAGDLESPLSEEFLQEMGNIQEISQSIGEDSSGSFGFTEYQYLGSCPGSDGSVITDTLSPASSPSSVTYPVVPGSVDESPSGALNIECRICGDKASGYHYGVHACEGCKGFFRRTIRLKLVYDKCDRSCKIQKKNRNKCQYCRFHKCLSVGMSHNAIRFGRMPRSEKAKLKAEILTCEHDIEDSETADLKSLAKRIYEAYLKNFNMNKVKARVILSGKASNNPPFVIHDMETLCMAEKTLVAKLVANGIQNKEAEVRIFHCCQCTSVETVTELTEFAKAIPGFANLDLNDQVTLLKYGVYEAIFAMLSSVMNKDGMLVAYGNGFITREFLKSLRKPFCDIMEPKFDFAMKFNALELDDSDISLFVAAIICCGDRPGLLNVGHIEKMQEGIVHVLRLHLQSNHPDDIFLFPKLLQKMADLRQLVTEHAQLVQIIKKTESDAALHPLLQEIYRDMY
Sequence of Vitamin D3 receptor (Homo sapiens) (P11473 whole entry, looked up): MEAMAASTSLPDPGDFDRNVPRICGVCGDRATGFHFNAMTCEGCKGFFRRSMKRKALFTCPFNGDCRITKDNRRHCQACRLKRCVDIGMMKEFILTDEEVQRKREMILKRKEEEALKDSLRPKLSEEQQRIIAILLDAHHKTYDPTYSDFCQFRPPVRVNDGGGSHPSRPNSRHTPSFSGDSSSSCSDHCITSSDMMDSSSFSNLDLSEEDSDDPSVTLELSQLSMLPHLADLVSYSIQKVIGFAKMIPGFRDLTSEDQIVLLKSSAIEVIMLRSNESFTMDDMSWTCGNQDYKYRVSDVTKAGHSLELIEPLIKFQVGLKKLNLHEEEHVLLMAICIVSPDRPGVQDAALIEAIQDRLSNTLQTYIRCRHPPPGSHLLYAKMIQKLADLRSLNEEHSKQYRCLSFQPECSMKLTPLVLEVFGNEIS
Sequence of Peroxisome proliferator-activated receptor delta (Homo sapiens) (Q03181 whole entry, looked up): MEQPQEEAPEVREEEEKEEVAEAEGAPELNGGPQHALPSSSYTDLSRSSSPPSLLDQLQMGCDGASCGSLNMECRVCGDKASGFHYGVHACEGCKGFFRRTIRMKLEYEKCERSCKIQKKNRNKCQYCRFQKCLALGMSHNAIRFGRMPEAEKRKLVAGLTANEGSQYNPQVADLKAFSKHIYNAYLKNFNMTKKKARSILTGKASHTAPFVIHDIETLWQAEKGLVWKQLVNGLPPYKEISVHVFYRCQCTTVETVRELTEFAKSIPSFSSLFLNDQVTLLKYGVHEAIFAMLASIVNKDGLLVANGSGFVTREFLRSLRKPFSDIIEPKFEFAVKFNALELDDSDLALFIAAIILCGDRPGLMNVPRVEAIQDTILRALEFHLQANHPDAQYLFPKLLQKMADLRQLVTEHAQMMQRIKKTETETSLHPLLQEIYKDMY
Sequence of Thyroid hormone receptor beta (Homo sapiens) (P10828 whole entry, looked up): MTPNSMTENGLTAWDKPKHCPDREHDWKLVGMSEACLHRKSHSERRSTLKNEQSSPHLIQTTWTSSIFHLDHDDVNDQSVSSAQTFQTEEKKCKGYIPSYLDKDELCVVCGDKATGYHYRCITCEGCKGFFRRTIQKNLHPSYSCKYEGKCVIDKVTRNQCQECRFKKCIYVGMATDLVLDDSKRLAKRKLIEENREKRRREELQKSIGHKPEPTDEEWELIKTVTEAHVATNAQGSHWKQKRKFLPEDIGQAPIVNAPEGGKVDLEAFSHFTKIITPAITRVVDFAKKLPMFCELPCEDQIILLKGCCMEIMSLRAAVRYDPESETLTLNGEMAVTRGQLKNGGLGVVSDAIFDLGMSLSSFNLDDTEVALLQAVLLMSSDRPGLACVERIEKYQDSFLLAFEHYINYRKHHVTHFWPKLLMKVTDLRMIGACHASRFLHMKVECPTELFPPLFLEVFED
Sequence of Nuclear receptor subfamily 1 group I member 2 (Rattus norvegicus) (Q9R1A7 whole entry, looked up): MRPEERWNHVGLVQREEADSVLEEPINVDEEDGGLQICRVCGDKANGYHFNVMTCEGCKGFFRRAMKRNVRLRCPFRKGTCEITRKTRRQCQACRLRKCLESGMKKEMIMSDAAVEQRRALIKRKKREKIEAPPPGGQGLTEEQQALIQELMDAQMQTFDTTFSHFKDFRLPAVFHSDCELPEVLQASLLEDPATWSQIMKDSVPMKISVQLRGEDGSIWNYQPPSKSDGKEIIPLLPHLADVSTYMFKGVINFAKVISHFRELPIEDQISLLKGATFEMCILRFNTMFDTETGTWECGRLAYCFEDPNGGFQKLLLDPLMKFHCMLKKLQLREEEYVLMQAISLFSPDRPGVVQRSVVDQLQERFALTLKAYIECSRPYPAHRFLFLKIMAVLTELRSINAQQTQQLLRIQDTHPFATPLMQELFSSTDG
Sequence of Peroxisome proliferator-activated receptor gamma (Homo sapiens) (P37231 whole entry, looked up): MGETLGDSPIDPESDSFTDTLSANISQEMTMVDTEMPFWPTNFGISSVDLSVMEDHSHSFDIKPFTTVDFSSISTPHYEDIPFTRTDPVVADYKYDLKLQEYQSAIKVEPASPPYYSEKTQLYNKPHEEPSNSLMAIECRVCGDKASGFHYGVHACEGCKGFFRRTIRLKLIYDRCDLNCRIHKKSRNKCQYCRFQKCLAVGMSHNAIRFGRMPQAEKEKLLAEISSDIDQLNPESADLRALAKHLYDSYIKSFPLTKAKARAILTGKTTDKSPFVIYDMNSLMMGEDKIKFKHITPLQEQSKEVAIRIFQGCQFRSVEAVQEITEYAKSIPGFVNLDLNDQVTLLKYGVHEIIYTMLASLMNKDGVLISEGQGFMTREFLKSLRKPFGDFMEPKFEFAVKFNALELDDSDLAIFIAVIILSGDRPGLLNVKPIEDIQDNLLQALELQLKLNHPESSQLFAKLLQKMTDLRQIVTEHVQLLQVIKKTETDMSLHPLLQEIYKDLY
Sequence of Retinoic acid receptor RXR-alpha (Homo sapiens) (P19793 whole entry, looked up): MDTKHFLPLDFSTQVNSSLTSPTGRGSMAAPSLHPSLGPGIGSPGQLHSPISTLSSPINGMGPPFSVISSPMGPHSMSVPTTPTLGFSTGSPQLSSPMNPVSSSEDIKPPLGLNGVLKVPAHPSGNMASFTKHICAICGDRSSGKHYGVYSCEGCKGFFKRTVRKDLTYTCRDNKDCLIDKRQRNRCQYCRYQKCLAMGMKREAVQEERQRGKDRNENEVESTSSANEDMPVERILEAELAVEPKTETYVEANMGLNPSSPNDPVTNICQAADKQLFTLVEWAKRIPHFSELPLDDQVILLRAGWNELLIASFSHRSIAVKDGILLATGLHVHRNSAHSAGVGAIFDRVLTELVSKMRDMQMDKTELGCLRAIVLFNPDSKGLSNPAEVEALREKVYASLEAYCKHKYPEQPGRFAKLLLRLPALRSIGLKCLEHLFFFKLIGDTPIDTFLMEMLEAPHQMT

Consider `OCCOCCOCCOCCOCCO`, for which the max response was -16.8% in [1]; 5.49% in [6]; -8.78% in [8]; -1.15% (inactive) in experiment [11]; -9.49% (inactive) in experiment [13]; -4.24% (inactive) in experiment [14]. The Potency result in experiment [2], in experiment [4], in experiment [7], in experiment [12] and in [15] was “inactive” throughout. Also, the result in [3] and in experiment [5] was inactive. In addition, the activity change % (negative = inhibition) in experiment [9] was -16.4% (inactive). Moreover, in experiment [10], the activation was 2.86% (inactive).
Turning to `S=C([S-])NCCNC(=S)[S-].[Mn+2]`, the outcome in experiment [3] and in [5] was inactive. For the same molecule, the activity change % (negative = inhibition) in [9] is -12.7% (inactive). Further, the activation in [16] is 2.64% (inactive) and 10.8% (inactive). The max response was -2% (inactive) and -3.91% (inactive) in experiment [11]; -8.97% (inactive) and -21.3% (inactive) in experiment [13]; -16.3% (inactive) in [14]; -0.103% (inactive) and -4.92% (inactive) in experiment [17]. Further, in experiment [15], the Potency result is “inactive”.
On to `N#CSCSc1nc2ccccc2s1`, for which the outcome in experiment [5] was inactive. For the same molecule, in experiment [11], the max response was -9.14% (inactive). In experiment [12], the Potency entry was “inactive”.
Take `CCN(Cc1c(F)cccc1Cl)c1c([N+](=O)[O-])cc(C(F)(F)F)cc1[N+](=O)[O-]`: the max response in experiment [1] is -79%; in experiment [11], -0.89% (inactive); in experiment [13], -3.47% (inactive). For the same molecule, the Potency result in experiment [2], in experiment [4], in [12] and in [15] was “inactive” each time. The result in experiment [3] and in experiment [5] was inactive. In [9], the activity change % (negative = inhibition) is -17.5% (inactive). The activation was 1.01% (inactive) in experiment [10] and 0.127% (inactive) in experiment [16].
As to `Nc1ccc(Nc2ccccc2)cc1`, in experiment [3], the outcome was inactive. The max response was -6.58% in experiment [8]; -27.9% (inactive) in [18]; -0.422% (inactive) in experiment [11]; 14.3% (inactive) in experiment [13]; -17.7% (inactive) in [14]; 8.87% (inactive) in [17]. Further, the activation in [16] was 5.3% (inactive). Also, the Potency result in [15] was “inactive”.
For `CCCCCCC(C)OC(=O)COc1nc(F)c(Cl)c(N)c1Cl` (configuration not stated), the result in experiment [5] was inactive. In experiment [10], the activation is -6.58% (inactive). Also, the values for the max response in experiment [11], in [13] and in experiment [14] were 25.7% (inactive), 17% (inactive) and -29.6% (inactive), respectively. For the same molecule, the Potency result in [12] was “inactive”.
Turning to `O=C(Cl)c1cccc(C(=O)Cl)c1`, the max response in experiment [1] was -11.7%; in experiment [6], -7.46%; in [8] it was -3.89%; in experiment [18] it was -13.1% (inactive); in experiment [11], -0.213% (inactive); in experiment [13] it was 5.28% (inactive). The max response is -6.55% (inactive) in [14] and -0.886% (inactive) in [17]. For the same molecule, the Potency entry in experiment [2], in [4], in [12] and in experiment [15] was “inactive” in each case. Besides, the outcome in experiment [3], in experiment [5] and in experiment [19] was inactive. Also, in experiment [9], the activity change % (negative = inhibition) was -4.29% (inactive). Besides, the figures for the activation in [10] and in experiment [16] were -3.51% (inactive) and -0.235% (inactive), respectively.

For the origin of these results see PubChem BioAssay (NCATS).
